The panel holds about 83,000 compounds, 20% with a hit somewhere; the sample as a whole holds those more often.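 A percent growth of 40 corresponds to 60% growth inhibition; 0 means no net growth; -100 means all cells died. Active threshold: below 10.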 Activity calls are given as the source filed them.
Test system: CAKI-1 renal
Assay: NCI-60 one-dose screen, 48 h (100 = growth as untreated, 0 = no growth, -100 = all killed)
Conditions: 10 µM unless noted
Procedure: Growth inhibition of the CAKI-1 human tumor cell line is measured as a screen for anti-cancer activity. Cells are grown in 96 well plates and exposed to the test compound for 48 hours. Compounds are tested at a single concentration, which is 10^-5 M for most compounds. The reported endpoint is percent growth (GI% or GIPRCNT), where numbers from 0 - 100% represent growth inhibition, and numbers from -100% - 0 represent cell death. For example, a value of 40 represents 60% growth inhibition. A value of 0 means no net growth occurred over the course of the experiment. A value of -40 indicates 40% of cells at the beginning of the experiment died by the end of the experiment. A value of -100 means all cells are dead at the end of the experiment.
NCI-60 Human Tumor Cell Lines Screen was performed using the standard one-dose NCI protocol, which is described in more detail at https://dtp.cancer.gov/discovery_development/nci-60/default.htm.
Compounds with GIPRCNT values below 10 were considered active. Activity score was based on GIPRCNT using the following formula: […]
Score is 0 for GIPRCNT values of 100 or above, 50 for GIPRCNT values of 0, and 100 for GIPRCNT values of -100.

Row | SMILES | growth
1 | Cc1ccc(F)c(NC(=O)Nc2ccc(-c3cccc4[nH]nc(N)c34)cc2)c1 | 31.8% (inactive)
2 | C=CCN(/C=C1/C(=O)O[C@H](COC)[C@@]2(C)C1=C(O)C(=O)C1=C2[C@H](OC(C)=O)C[C@]2(C)C(=O)CC[C@@H]12)CC=C | 8.92% (active)
3 | Cc1ccc(NC(=O)c2ccc(CN3CC[C@H](N(C)C)C3)c(C(F)(F)F)c2)cc1Nc1nccc(-c2cncnc2)n1 | 6.85% (active)
4 | COc1cc(CCc2cc(NC(=O)c3ccc(N4C[C@@H](C)N[C@@H](C)C4)cc3)n[nH]2)cc(OC)c1 | 20.4% (inactive)
5 | COC(=O)[C@]12CC[C@@H](C)[C@H](C)[C@@H]1C1=CC[C@@H]3[C@@]4(C)C(c5cnco5)=C[C@@](C)(CO)C4=CC[C@@]3(C)[C@]1(C)CC2 | 34% (inactive)
6 | N#CC[C@H](C1CCCC1)n1cc(-c2ncnc3[nH]ccc23)cn1 | 34.9% (inactive)
7 | CC[C@H](Nc1ncnc2nc[nH]c12)c1nc2cccc(F)c2c(=O)n1-c1ccccc1 | 52.9% (inactive)
8 | O=C1C=CC2(NN=C(c3ccccc3)N2c2cccc(Cl)c2)C(Cl)=C1 (stereo not given) | 79.8% (inactive)
9 | CN1[C@@H]2CC[C@H]1/C(=C\c1ccccc1)C1=C2[C@@H](c2ccccc2)C(C#N)=C(N)O1 | 87.4% (inactive)
10 | O=C(CNc1nc(-c2ccc(Cl)cc2)cs1)Nc1ccc(-c2nc3ccccc3s2)cc1 | 94.2% (inactive)
11 | Cc1cc([C@@H](C)Nc2ccccc2C(=O)O)c2nc(N3CCOCC3)cc(=O)n2c1 | 18.9% (inactive)
12 | O=C(Cn1cncn1)Nc1ccc(-c2nc3ccccc3s2)cc1 | 93.8% (inactive)
13 | O=C(O)c1ccc2c(c1)nc(Nc1cccc(Cl)c1)c1ccncc12 | -16.7% (active)
14 | C=CC(=O)Nc1cc(Nc2nccc(-c3cn(C)c4ccccc34)n2)c(OC)cc1N(C)CCN(C)C | -86.4% (active)
15 | CCc1nc2ccc(Cc3ccc(C(=O)NO)cc3)cc2c(=O)n1CCc1ccccc1 | -37% (active)
16 | Fc1ccc(NCc2cn(-c3ccccc3)nc2-c2ccc(OCc3ccccc3)cc2)cc1Cl | 82.9% (inactive)
17 | C#Cc1cccc(Nc2ncnc3cc(OC)c(OCCCCCCC(=O)NO)cc23)c1 | -68.6% (active)
18 | C#Cc1cccc(Nc2ncnc3cc4c(cc23)OCCOCCOCCO4)c1 | 28.4% (inactive)
19 | COC(=O)Nc1nc2ccc(C(=O)c3ccc(N(C)C4COC4)cc3)cc2[nH]1 | 31.2% (inactive)
20 | Cc1ccc(NC(=O)Nc2ccc(Nc3ncnc4sc5c(c34)CCOC5)cc2)cc1Cl | 91.7% (inactive)

Row | SMILES | growth
21 | COc1ccc(-c2nocc2-c2cc(OC)c(OC)c(OC)c2)cc1 | 31.2% (inactive)
22 | CC(C)CC(=O)Nc1n[nH]c2c1CN(C(=O)C1CCN(C)CC1)C2(C)C | 39.8% (inactive)
23 | C[C@@H](Nc1cc(F)cc(F)c1)c1cc(C(=O)N(C)C)cc2c(=O)cc(N3CCOCC3)oc12 | 33.6% (inactive)
24 | Cc1nc2ccc(-n3ncc(C(=O)c4cc5ccccc5[nH]4)c3N)cc2[nH]1 | 62.2% (inactive)
25 | COc1cnc2c(c1)C(=O)c1c-2n(CCCn2ccnc2)c(=O)c2cc(Cl)ccc12 | 11.9% (inactive)
26 | COCC(=O)NC/C=C/c1ccc2ncnc(Nc3ccc(Oc4ccc(C)nc4)c(C)c3)c2c1 | 18.6% (inactive)
27 | CNC(=O)c1cnc(C)nc1-c1cc(C(C)(C)C)c(O)c(C(C)(C)C)c1 | 96.8% (inactive)
28 | O=C(Cc1ccc(/C=C/C(=O)c2ncc[nH]2)cc1)Nc1ccc(S(F)(F)(F)(F)F)cc1 | 81.7% (inactive)
29 | C[C@@H](Oc1cc(-c2cnn(C3CCNCC3)c2)cnc1N)c1c(Cl)ccc(F)c1Cl | -64.1% (active)
30 | COc1ccc(-n2c(=O)c3ccccc3n(Cc3ccc(C(=O)NO)cc3)c2=O)cc1 | 64.9% (inactive)
31 | CCN(CC)c1cc2oc3cc(N)cc(=N)c-3nc2cc1C | 42.5% (inactive)
32 | NC(=O)c1c(OCc2c(F)cc(Br)cc2F)nsc1NC(=O)NCCCCN1CCCC1 | -26.2% (active)
33 | Cc1cn(-c2cc(NC(=O)c3ccc(C)c(Nc4nccc(-c5cccnc5)n4)c3)cc(C(F)(F)F)c2)cn1 | 50.6% (inactive)
34 | O=C(Nc1cn[nH]c1-c1nc2ccc(CN3CCOCC3)cc2[nH]1)NC1CC1 | 23.2% (inactive)
35 | CCN(CC)Cc1cc(Nc2cc(C(F)(F)F)c(C#N)c3nc4ccccc4n23)ccc1O | 6.96% (active)
36 | COc1cnc2c(c1)C(=O)c1c-2n(CCCNC2=NCCS2)c(=O)c2cc(Cl)ccc12 | -91.8% (active)
37 | COc1cc(C(=O)NNC(=O)c2ccc(NC(=O)CCl)cc2)cc(OC)c1OC | 98.2% (inactive)
38 | O=C(c1ccc(F)c(F)c1Nc1ccc(I)cc1F)N1CC(O)([C@@H]2CCCCN2)C1 | 21.9% (inactive)
39 | CC/C(=C(\c1ccc(OCCN2CCCCCCC2)cc1)c1ccc(OC(=O)C2CCCCC2)cc1)c1ccc(Cl)cc1 | 93.8% (inactive)
40 | C=C1C[C@H](O)[C@H](Br)C(C)(C)[C@@]12CCC(C)=C(Cl)C2 | 16.3% (inactive)
